This is an account of results in PubChem BioAssay (Tox21).

Test [1] is described as follows: qHTS assay to identify small molecule agonists of the vitamin D receptor (VDR) signaling pathway - cell viability counter screen (AID 743224). Further: nearly all actives have a fitted effect of over 50% in size. Further: potency means the concentration at half of the fitted maximal effect. The essentials:
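Viability is measured in the same wells as the VDR-bla reporter assay: after 16 h compound treatment and 2 h substrate loading, CellTiter-Glo is added and luminescence read 30 min later.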
(qHTS replaces the single test concentration by a dilution series.)

The nature of test [2]: qHTS assay to identify small molecule antagonists of the vitamin D receptor (VDR) signaling pathway - cell viability counter screen (AID 743225). Further: nearly all actives have a fitted effect of over 50% in size. Further: potency means the concentration at half of the fitted maximal effect. An outline of the steps: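 Same-well multiplex: following 16 h treatment of HEK 293T cells carrying a UAS-driven beta-lactamase reporter with compound and agonist (3 nM final), and a 2 h FRET substrate step, CellTiter-Glo was added and luminescence read after 30 min.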

Test [3] is described as follows: qHTS assay to identify small molecule agonists of the NFkB signaling pathway (AID 1159509; active means well fitted curve in the direction sought with a large enough effect in the signal ratio in the repeat runs, not every such curve was filed as active; the % refers to the signal ratio; further: series mostly up to about 61 µM; on the % scale 0 is the no-effect control and ±100 the full control effect). The essentials:
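NFkB-bla ME-180 cells with a beta-lactamase reporter under an NF-kB response element were plated overnight, treated with compounds in DMSO for 5 hr at 37 C, then loaded with FRET substrate for 1.5 hr at room temperature.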

Test [4] is described as follows: qHTS assay to identify small molecule agonists of the NFkB signaling pathway - cell viability counter screen (AID 1159515; calls by dose curve; further: series mostly up to about 61 µM; on the % scale 0 is the no-effect control and ±100 the full control effect; nearly all actives have a fitted effect of over 55% in size). An outline of the steps:
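Multiplexed viability readout: after the 5 hr compound exposure and 1.5 hr FRET substrate step, CellTiter-Glo reagent went into the same NFkB-bla ME-180 wells; ATP luminescence was measured after 30 min at room temperature.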

The nature of test [5]: qHTS assay to identify small molecule antagonists of the retinoid-related orphan receptor gamma (ROR-gamma) signaling pathway - cell viability counter screen (AID 1159520). Further: on the % scale 0 is the no-effect control and ±100 the full control effect; nearly all actives have a fitted effect of over 50% in size. The essentials:
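Tet-on ROR gamma CHO cells (1,000/well) were plated 4 hr, given compounds in DMSO for 2 hr at 37 C, then induced with 1 uM final doxycycline for 16 hr. Viability was read as ATP by CellTiter-Glo luminescence after 30 min.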

In test [6] the target is Nuclear receptor ROR-gamma (Homo sapiens) (UniProt P51449). Kind of test: qHTS assay to identify small molecule antagonists of the retinoid-related orphan receptor gamma (ROR-gamma) signaling pathway (AID 1159521; further: nearly all actives have a fitted effect of over 50% in size; further: potency means the concentration at half of the fitted maximal effect). An outline of the steps:
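Inducible-expression reporter assay: doxycycline (1 uM final) switched on RORγ in CHO cells bearing a ROR response element-luciferase construct, with test compounds present from 2 h beforehand. Decreased luminescence after 16 h defined antagonist activity.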

Test [7] can be described thus: qHTS assay to identify small molecule agonists of the AP-1 signaling pathway - cell viability counter screen (AID 1159525; calls by dose curve; further: nearly all actives have a fitted effect of over 55% in size). The essentials:
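ME-180 AP-1-bla, 2500 cells/well, Opti-MEM + 0.5% dialyzed FBS; overnight 37 °C; cpd 15-pt titration, 5 h 37 °C; CellTiter-Glo 30 min RT; luminescence read; normalised to TOAB and DMSO controls.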

Test [8] can be described thus: qHTS assay to identify small molecule agonists of the AP-1 signaling pathway (AID 1159526; calls by dose curve; further: on the % scale 0 is the no-effect control and ±100 the full control effect).
A short description of test [9]: qHTS assay to identify small molecule agonists of the RXR signaling pathway - cell viability counter screen (AID 1159529). An outline of the steps:
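Counter screen: CellTiter-Glo luminescence. Cells: RXR-alpha-UAS-bla HEK 293T. Medium: 2% charcoal-stripped FBS. Treatment: 16 h, 37 C. Reagent incubation: 30 min, RT.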

A short description of test [10]: qHTS assay to identify small molecule antagonists of the retinoid acid receptor (RAR) signaling pathway - cell viability counter screen (AID 1159551). Further: on the % scale 0 is the no-effect control and ±100 the full control effect; nearly all actives have a fitted effect of over 35% in size. An outline of the steps: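 Cytotoxicity counter screen in C3RL4 cells: 6 h compound exposure with 1 uM retinol (final), viability from cellular ATP by luminescence.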
Test [11] is described as follows: qHTS assay to identify small molecule antagonists of the retinoic acid receptor (RAR) signaling pathway (AID 1159552; further: nearly all actives have a fitted effect of over 50% in size; further: potency means the concentration at half of the fitted maximal effect). The essentials: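 Antagonism of retinol-induced RARE reporter activity was measured in C3RL4 cells. Exposure to compounds and 1 uM final retinol lasted 6 hr at 37 C, with luminescence as endpoint.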
Test [12] can be described thus: qHTS assay to identify small molecule agonists of the retinoic acid receptor (RAR) signaling pathway (AID 1159553). Further: on the % scale 0 is the no-effect control and ±100 the full control effect. The essentials:
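Agonist activity was scored in C3RL4 cells bearing a retinoic acid response element luciferase construct. Cells were treated with compounds for 6 hr at 37 C, and luciferase signal was measured as luminescence.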

Test [13] in a line: qHTS assay to identify small molecule agonists of the endoplasmic reticulum stress response signaling pathway - cell viability counter screen (AID 1159517; calls by dose curve). The essentials: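 Luminescence readout: CellTiter-Glo, 30 min RT, same wells as the ESRE-bla reporter read. HeLa ESRE-bla, 1,500 cells/well, o/n 37 C; cpd 5 hr 37 C/5% CO2.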
For test [14], the target named is Retinoic acid receptor RXR-alpha (Homo sapiens) (UniProt P19793). Kind of test: qHTS assay to identify small molecule agonists of the RXR signaling pathway (AID 1159527; calls by dose curve; further: on the % scale 0 is the no-effect control and ±100 the full control effect; nearly all actives have a fitted effect of over 35% in size). The essentials:
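Compounds in DMSO were added to RXR-alpha-UAS-bla HEK 293T cells kept in 2% charcoal-stripped serum, and incubated 16 hr at 37 C with 5% CO2. Reporter signal came from a 2 hr B/G FRET substrate step.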

Test [15] in a line: qHTS assay to identify small molecule agonists of the endoplasmic reticulum stress response signaling pathway (AID 1159516; active means well fitted activation curve with a large enough effect in the signal ratio in the repeat runs, not every such curve was filed as active; the % refers to the signal ratio; further: on the % scale 0 is the no-effect control and ±100 the full control effect). The essentials: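 Tox21 10K library screened in quantitative HTS format on ESRE-bla HeLa cells, a beta-lactamase reporter under ER stress response element control; 5 hr treatment, FRET read.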

Molecules are shown by their SMILES. Records with an inconclusive call do not appear. A number with no mark means an inactive call. Activity calls are given as the source filed them. Unless noted, the call rests on the fitted dose curve; in most records, active means well fitted curve in the direction sought with a large enough effect in the repeat runs; inconclusive means weak or mixed curves; inactive means no such curve, though single readings can be large; an effect the other way counts as inactive or inconclusive.

Retinoic acid receptor RXR-alpha (Homo sapiens), sequence (P19793 whole entry, looked up): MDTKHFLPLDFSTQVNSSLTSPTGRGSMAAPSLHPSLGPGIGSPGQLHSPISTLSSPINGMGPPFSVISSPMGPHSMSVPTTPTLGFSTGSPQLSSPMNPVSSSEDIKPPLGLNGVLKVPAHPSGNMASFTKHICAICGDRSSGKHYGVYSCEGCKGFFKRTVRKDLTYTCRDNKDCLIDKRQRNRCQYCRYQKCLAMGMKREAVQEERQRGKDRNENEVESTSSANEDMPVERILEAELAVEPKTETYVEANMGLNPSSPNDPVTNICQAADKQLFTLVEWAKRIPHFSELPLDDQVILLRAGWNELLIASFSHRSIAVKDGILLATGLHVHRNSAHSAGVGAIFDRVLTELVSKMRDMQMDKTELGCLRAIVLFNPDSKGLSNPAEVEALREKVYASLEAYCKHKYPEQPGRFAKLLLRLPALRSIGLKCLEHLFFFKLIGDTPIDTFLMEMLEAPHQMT

Turning to `Cc1nc2ccccc2s1`, the Potency entry in test [1], in test [2], in [5], in test [6], in test [9] and in test [10] was “inactive” in each case. In addition, the Potency entry in [11] and in test [12] was “inactive” in each case. Moreover, the molecule was classed as inactive in [3], in test [4], in test [7] and in test [8].
Turning to `O=C(CCCN1CCN(c2ccc(F)cc2)CC1)NC1c2ccccc2CSc2ccccc21` (stereo unspecified), the Potency was 13.3 µM (active) in test [1], 23.9 µM (active) in [2] and 13.3 µM (active) in [6]. In addition, the molecule was called inactive in [3], in test [4], in test [13], in test [7] and in [8]. In addition, the Potency result in [10] is “inactive”.
As to `COC(=O)[C@@H]1CC2=CC(=O)CC[C@]2(C)[C@@]23O[C@@H]2C[C@@]2(C)[C@@H](CC[C@@]24CCC(=O)O4)[C@H]13`, the Potency entry in test [2], in [5], in [14], in test [10], in [11] and in [12] was “inactive” throughout. The call in test [3], in test [4], in [13], in test [7] and in [8] was inactive.
Turning to `CCCCCCCCCCCCCCCCBr`, the Potency result in test [1] and in [2] was “inactive” throughout. Besides, the result in [3], in [4] and in [15] was inactive. The activity, negative = cytotoxicity in test [5] is 1.45% [at 19 µM]. The activity change, negative = inhibition in [6] is 15.4% [at 19 µM]. Moreover, in test [7], the viability change, negative = cytotoxic is 3.43% [at 15.8 µM]. Also, in test [8], the activation is -6.6% [at 15.8 µM]. Besides, the activity change, negative = cytotoxicity in test [10] was 5.27% [at 19 µM]. Besides, the activity, negative = inhibition in test [11] is -1.48% [at 19 µM].
As for `CC(C)c1nnc2ccc(-c3ocnc3-c3cc(F)ccc3F)cn12`, the Potency entry in [1], in [2], in [5], in [9], in [10] and in test [12] was “inactive” in each case. The molecule was called inactive in test [3], in test [4] and in test [13]. The Potency in [11] was 27.3 µM (active).
Turning to `CCCCC1C(=O)N(c2ccccc2)N(c2ccc(O)cc2)C1=O` (stereo unspecified), the Potency entry in test [1], in test [2] and in test [11] was “inactive” in each case. Besides, the outcome in test [3], in [4] and in test [13] was inactive.
With `C=CCCCCCCCCCCCCCCCC`, the activity change, negative = cytotoxicity in test [1] is 7.44% [at 5.95 µM]. The activation in test [3] is 0.162% [at 6.95 µM]; in [15] it was 3.12% [at 6.95 µM]; in [8] it was -4.53% [at 6.97 µM]; in [14], 0.376% [at 6.98 µM]; in test [12], -0.865% [at 8.36 µM]. Also, the activity, negative = cytotoxic in test [4] was -0.437% [at 6.95 µM]. Besides, the activity, negative = cytotoxicity in [5] was 6.9% [at 8.39 µM]. Moreover, the activity change, negative = inhibition in test [6] is 11.3% [at 8.39 µM]. The viability change, negative = cytotoxic in test [7] was 4.34% [at 6.97 µM]. For the same molecule, in test [11], the activity, negative = inhibition is -14.9% [at 8.39 µM].
As to `CCC(C)(O)CCC=C(C)C` (stereo unspecified), the Potency entry in test [1], in test [5], in [14] and in [9] was “inactive” in each case. Also, the result in [3], in test [4], in test [13], in test [7] and in test [8] was inactive.
As for `O=C(O)c1ccccc1NCCc1ccccc1`, the Potency entry in [1], in [2], in test [5], in test [9], in [10] and in test [11] was “inactive” throughout. Moreover, the molecule was classed as inactive in [3], in test [4], in [13], in [7] and in test [8].
As to `Cc1ccc(S(=O)(=O)NC2CCCCC2)cc1`, the Potency result in test [1], in [2], in test [5], in test [9], in [10] and in test [12] was “inactive” in each case. Further, the result in test [3], in [4], in test [13], in test [7] and in test [8] was inactive.
On to `COc1cc2ncnc(Nc3ccc(F)c(Cl)c3)c2cc1OCCCN1CCOCC1`, for which the Potency entry in test [1] and in test [2] was “inactive” throughout. In addition, the result in [3], in [4], in [13] and in test [8] was inactive. In addition, the Potency in test [6] was 11.9 µM (active).
Consider `c1ccc(COCc2ccccc2)cc1`, for which the Potency result in test [1], in test [2], in [5], in test [6], in test [9] and in test [10] was “inactive” in each case. Also, the Potency entry in test [11] and in test [12] was “inactive” each time. The outcome in [3], in [4], in [15], in test [7] and in test [8] was inactive.
`CCC(=O)OC/C=C/c1ccccc1`: the Potency entry in test [1], in test [2], in test [5], in [6], in test [14] and in test [9] was “inactive” in each case. Moreover, in test [10], the Potency result is “inactive”. Moreover, the outcome in test [3], in test [4], in test [15], in test [7] and in test [8] was inactive.
As to `C/C=C/C=C/CCCCCCCO`, the Potency result in test [1], in [2], in test [5], in test [9] and in test [12] was “inactive” throughout. Besides, the result in test [3], in test [4], in [13], in [7] and in [8] was inactive.
Regarding `CCCOCCOCCO`, the Potency entry in [1], in test [2], in test [5], in test [14], in test [9] and in [10] was “inactive” in each case. Also, the Potency result in test [11] and in [12] was “inactive” throughout. For the same molecule, the molecule was called inactive in test [3], in test [4], in test [13] and in [7].
With `CCn1cc(C(=O)O)c(=O)c2cc(F)c(N3CCNCC3)nc21`, the Potency result in [1], in [2], in test [5], in test [14] and in [10] was “inactive” throughout. The call in [3], in test [4], in test [13], in test [7] and in test [8] was inactive.
Take `CC(C)OCC1CO1` (stereo unspecified): the Potency entry in test [1], in [2], in [5], in test [14] and in [11] was “inactive” throughout. Moreover, the molecule was called inactive in test [3], in [4], in [13], in test [7] and in test [8].
Consider `CCCC1C(CC)=CC(CC)=CN1c1ccccc1` (stereo unspecified), for which the molecule was called inactive in test [3], in test [4], in test [13], in test [7] and in [8]. For the same molecule, the Potency result in test [5], in test [14], in [9], in [10] and in [11] was “inactive” each time.
Take `O=C(c1ccc(O)cc1)c1ccc(Cl)cc1`: the Potency result in test [1], in test [2], in [6], in test [10] and in test [11] was “inactive” throughout. In addition, the molecule was classed as inactive in [3], in test [4], in [13], in [7] and in test [8].
On to `C[N+]1(C)CCC(=C(c2ccccc2)c2ccccc2)CC1`, for which the Potency result in test [1], in test [2], in [5], in [6], in test [9] and in test [10] was “inactive” in each case. Besides, in [11], the Potency result was “inactive”. Moreover, the molecule was classed as inactive in test [3], in test [4], in test [15], in test [7] and in [8].
With `O=C(C(=O)c1ccccc1)c1ccccc1`, the Potency entry in test [1], in [2], in test [5], in test [9] and in test [10] was “inactive” each time. Moreover, the result in [3], in test [4], in test [13], in test [7] and in [8] was inactive.
As for `CC1=C(C=O)C(C)(C)CCC1`, the Potency entry in test [1], in test [2], in [5] and in [10] was “inactive” in each case. The molecule was classed as inactive in test [3], in [4], in test [13], in test [7] and in test [8].
